# Compounds without any hit were thinned out: in the full panel of roughly 83,000, 20% have a hit.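 For each line, cells grew in 96-well plates with the test compound present at a single concentration for 48 hours.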 Values without a mark were called inactive. The source made the active and inactive calls. The calls were made as follows: active = growth percent below 10; inactive = the rest.
# System: OVCAR-5 ovarian
# Experiment: NCI-60 one-dose screen, 48 h (100 = growth as untreated, 0 = no growth, -100 = all killed)
# Settings: 10 µM unless noted
row,SMILES,growth
1,O=S(=O)(NCCCNc1cc(-c2cn(-c3ccccc3)nc2-c2cccc(O)c2)ccn1)c1ccc(Cl)cc1,37%
2,COc1ccc(-c2nc3sccn3c2-c2ccnc(NCCCNS(=O)(=O)c3ccc(C)cc3)n2)cc1,93.4%
3,O=C1c2ccccc2C(=O)c2c1oc1oc3c(c(=O)c21)c(=O)n(-c1ccccc1)c1ccccc31,88.7%
4,C#CCC1(c2ccc(F)c(F)c2)NS(=O)(=O)c2ccccc21 (stereo not drawn),107%
5,Cc1nc(Nc2cccnc2)sc1C(=O)/C=C/c1ccc(F)cc1,56.4%
6,CCC#CC[C@H]1C/C=C2/C(=O)C=C[C@@H]2C/C=C\CCCC(=O)O1,18.4%
7,CNC(=O)Cc1nc(-c2cccc(NS(=O)(=O)c3c(F)cccc3F)c2F)c(-c2ccnc(Nc3ccccc3)n2)s1,32.9%
8,CC(=O)Nc1ccc2c(c1)/C(=C\C=C/c1ccc([N+](C)(C)C)cc1)c1ccccc1-2,53.9%
9,COc1cc(OC)cc(-c2n[nH]nc2-c2ccc3c(c2)OCO3)c1,4.97% (active)
10,O=C1CCC/C=C\C[C@H]2C=CC(=O)/C2=C/C[C@H](C/C=C\CC(F)(F)F)O1,-6.91% (active)
11,O=C(Nc1cccc(Cl)c1)c1cc([N+](=O)[O-])ccc1O,68.8%
12,O=C1N=C(c2c(-c3[nH]c(=O)c4ccc(Br)cc4c3O)c(O)c3ccccc3c2O)C(=O)c2cc(Br)ccc21,10.4%
13,COc1cc(-n2nc(C(=O)Nc3ccc(C(=O)O)cc3)nc2-c2ccccc2)cc(OC)c1OC,86.3%

# — PubChem BioAssay (NCI)
